TNF death inh: inhibitors of TNF-alpha induced necroptosis in Jurkat FADD-/- cells | Jurkat FADD-/- TNF necroptosis rescue, ATP luminescence, 24 h; 0 = TNF only, 100 = no-TNF cells | activation (protection from cell death), % at 10 µM | actives 0.068% (n = 220,000) | AID 463075;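 active = activation, meaning protection from cell death, of at least 50% relative to plate controls; inactive = activation below 50%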;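 also: necroptosis triggered by 40 ng/mL TNF-alpha added together with compound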
V-ATPase pH: alters yeast V-ATPase proton transport. S. cerevisiae, pHLuorin cytosolic pH fluorescence. actives 0.37% (n = 350,000). response, % at 10 µM. AID 504577; in the data active = response mostly above about 7.3%, no sharp cut-off; inactive = mostly below about 5.4%; also: actives read high
HSV augment: HSV replication enhancement. actives 0.005% (n = 220,000). HSV replication augmentation in cells, fold increase. maximum fold increase; in the data active = maximum fold increase above about 1.5; inconclusive = no clear call, values can overlap the other calls; tested in PC3 cells
Wee1 degr inh: inhibitors of human Wee1 degradation. reporter increase, % at 5 µM. P30291. HeLa Luc-Wee1K328M stability, luciferase luminescence; 100% = proteasome inhibitor MG132 effect. actives 1.2% (n = 220,000);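 active = activation above the mean of all tested compounds plus 3 SD, set per screening run, cut at about 8.8% in these data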;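 also: cells exposed to compound for 20 h before luminescence read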
Target sequence (P30291 whole entry K328M): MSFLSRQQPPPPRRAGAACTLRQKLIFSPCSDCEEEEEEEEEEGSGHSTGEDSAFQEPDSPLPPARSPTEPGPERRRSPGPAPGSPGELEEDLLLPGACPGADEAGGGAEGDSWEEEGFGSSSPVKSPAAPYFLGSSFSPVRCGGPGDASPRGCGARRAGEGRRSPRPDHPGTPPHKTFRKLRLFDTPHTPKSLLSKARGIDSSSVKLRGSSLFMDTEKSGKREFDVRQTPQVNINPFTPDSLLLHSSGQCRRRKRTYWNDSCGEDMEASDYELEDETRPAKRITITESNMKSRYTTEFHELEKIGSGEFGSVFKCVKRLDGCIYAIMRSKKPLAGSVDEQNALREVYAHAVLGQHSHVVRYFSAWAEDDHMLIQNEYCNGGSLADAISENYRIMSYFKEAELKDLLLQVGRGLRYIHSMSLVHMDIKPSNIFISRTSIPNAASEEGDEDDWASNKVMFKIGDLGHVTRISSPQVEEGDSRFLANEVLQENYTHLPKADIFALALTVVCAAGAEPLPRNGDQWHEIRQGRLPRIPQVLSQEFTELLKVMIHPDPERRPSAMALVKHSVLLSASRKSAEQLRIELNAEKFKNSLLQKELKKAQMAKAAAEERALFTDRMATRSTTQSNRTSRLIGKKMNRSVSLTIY
zVAD death inh: blocks zVAD induced death of L929 cells | L929 zVAD necroptosis rescue, ATP luminescence, 24 h; with zVAD 60 µM | actives 0.38% (n = 220,000) | viability rescue, % at 10 µM | AID 1377;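 active = activation, scaled between plate controls, above about 75%, limit read from the data; inactive = activation under that limit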
Of the large screens only hits and unclear results are named; the others gave an inactive call. Sampled rows, rich in hits. Any-hit rate of the full collection: about 1.4%.

COc1cccc(C2CC(c3ccc(Br)cc3)=NN2C(=O)c2ccncc2)c1OC (stereo not drawn)	Wee1 degr inh 9.0
CCOc1ccccc1C(=O)N[C@H](C(=O)Nc1nc2c(s1)CCCC2)C(C)C	none
COC(=O)c1c(C)cc(C)n2c1nc1ccccc12	Wee1 degr inh 9.8
Cc1nc(-c2ccccc2)nc(-c2ccccc2)n1	none (no result: TNF death inh, HSV augment, Wee1 degr inh, zVAD death inh)
O=C(Nc1cc([N+](=O)[O-])ccc1N1CCCC1)c1cccs1	none (no result: TNF death inh, HSV augment, Wee1 degr inh, zVAD death inh)
Cc1cccc(NC(=S)N2CCN(S(=O)(=O)c3ccc(F)cc3)CC2)c1	none (no result: TNF death inh, HSV augment, Wee1 degr inh, zVAD death inh)
Cc1nn(Cc2c(F)c(F)c(F)c(F)c2F)c(C)c1NC(=O)c1cccc(COc2ccccc2Cl)c1	Wee1 degr inh 15
OCC[C@@H]1C[C@H](O)[C@@H](O)[C@]2(CCCCO2)O1	none (no result: TNF death inh, Wee1 degr inh, zVAD death inh)
CCOC(=O)c1sc(-c2ccc(F)cc2)cc1N	none
O=C1CSC(=S)N1/N=C/c1c(F)cccc1F	none (no result: TNF death inh, HSV augment, Wee1 degr inh, zVAD death inh)
CC(C)Nc1nc(SC(C)C(=O)Nc2ccccc2)nc(N(C)C)n1 (stereo not drawn)	Wee1 degr inh 10.3
Cc1ccc(S(=O)(=O)N2C[C@]3(O)C[C@@H]4C(=O)N(c5ccccc5)C(=O)[C@@H]4C[C@]3(OC(=O)NCC3CCCCC3)C2)cc1	none (no result: TNF death inh, HSV augment, Wee1 degr inh, zVAD death inh)
Cc1cc(-c2ccccc2)c(C#N)c(SCC(N)=O)n1	Wee1 degr inh 9.7
O=C1C=CC(=O)N1c1ccc(Sc2ccc([N+](=O)[O-])cc2)cc1	Wee1 degr inh 16 (no result: V-ATPase pH)
COC(=O)/C=c1/sc2n(c1=O)CCN=2	Wee1 degr inh 9.2
COCCNC(=O)C12CC3CC(C1)CC(c1ccccc1)(C3)C2	Wee1 degr inh 11
Nc1ccc(Sc2ccc([N+](=O)[O-])cc2)cc1	none
COc1ccc(S(=O)(=O)N2CCN(C(=O)c3ccco3)CC2)cc1C(C)(C)C	none (no result: TNF death inh, HSV augment, Wee1 degr inh, zVAD death inh)
Cc1ccc(O)c(C(=O)c2cc(C#N)c3nc4ccccc4n3c2)c1	none (no result: HSV augment)
O=C(Cc1csc(NC(=O)c2ccc(F)cc2)n1)NO	none
CCCCc1cc(=O)oc2cc(OCc3nn[nH]n3)ccc12	V-ATPase pH 18.5
Cc1cc(C)nc(Oc2ccc(Br)cc2Br)n1	Wee1 degr inh 9.1
Cc1ccc2nc(N(CCCN(C)C)C(=O)c3ccco3)sc2c1	Wee1 degr inh 10
CC(=O)NC1=NN(C(C)=O)C(c2ccc(F)cc2)S1 (stereo not drawn)	none
CC(=O)c1ccc(Nc2cc(C)nc3c(C)cc(C)cc23)cc1	Wee1 degr inh 11
Cc1ccc(S(=O)(=O)N(C)CC(=O)N(C)Cc2cccs2)cc1	none (no result: TNF death inh, HSV augment, Wee1 degr inh, zVAD death inh)
CCn1cc(C(=O)OCC(=O)N(C)C2CCS(=O)(=O)C2)c(=O)c2ccc(C)nc21 (stereo not drawn)	none
CN(CCO)CC(O)CN(c1ccccc1)c1ccccc1 (stereo not drawn)	none
O=C(Nc1ccnn1C1CCN(C(=O)c2ccc(F)cc2)CC1)C1CCOC1 (stereo not drawn)	none (no result: TNF death inh, HSV augment, Wee1 degr inh, zVAD death inh)
COc1ccc(-c2csc(NC(=O)CN3C(=O)CCC3=O)n2)cc1OC	Wee1 degr inh 11
COc1ccc(C(=O)N[C@H](C(=O)Nc2nc3c(s2)CCCC3)C(C)C)cc1	Wee1 degr inh 10.2
O=C(CCCSc1nc2ccccc2[nH]1)NC1CCCCC1	Wee1 degr inh 9.4
Cc1ccc(CCNC(=O)CCNS(=O)(=O)c2ccc3c(c2)c(=O)n(C)c(=O)n3C)cc1	V-ATPase pH 20
COCCCNC(=O)c1c(N)n(-c2ccc3c(c2)OCO3)c2nc3ccccc3nc12	zVAD death inh 84
Cc1ccc(S(=O)(=O)/N=C2/NC(=O)/C(=C\c3ccccc3)S2)cc1	none (no result: TNF death inh, HSV augment, Wee1 degr inh, zVAD death inh)
O=C(Nc1ncc(Cc2ccccc2)s1)c1cccs1	Wee1 degr inh 9.0, zVAD death inh 83
O=C(c1ccccc1CCc1ccccc1)N1CCCC1	V-ATPase pH 40 (no result: TNF death inh, HSV augment, Wee1 degr inh, zVAD death inh)
Cc1c(N2C(=O)c3ccccc3C2=O)c(=O)n(-c2ccccc2)n1C	none
O=C(Nc1c(C(=O)O)oc2ccc(Br)cc12)c1ccccc1	Wee1 degr inh 13
Cc1ccc(NC(=O)CSCc2ccc(F)cc2)cc1	TNF death inh 53
CCOC(=O)c1sc(-c2ccc(OC)cc2)cc1N	Wee1 degr inh 10.6
COCCn1c(=O)[nH]c2cc(C(=O)NCCN3CCN(c4ccccc4)CC3)ccc2c1=O	Wee1 degr inh 11
O=c1[nH]c(N/N=C/c2ccccc2)nc2ccccc12	Wee1 degr inh 10
CCCCCNC(=O)c1ccc2c(=O)n(CCOC)c(=O)[nH]c2c1	Wee1 degr inh 10.0
CCSc1nnc(NC(=O)c2cccs2)s1	V-ATPase pH 16
N#Cc1c(Cl)cccc1-n1ccnc1	none
CCOC(=O)N1CCN(CC(=O)Nc2ccc(OC)cc2)CC1	none
CCOC(=O)c1nnn(-c2nonc2N)c1CSc1nnc(N)s1	none
NC(=S)N(c1ccccc1)c1ccccc1	Wee1 degr inh 9.6
O=C(NNc1cc(C(F)(F)F)nc2ccccc12)Nc1cccc(Cl)c1	none
O=C(OCc1nnc(-c2ccc(Cl)cc2)o1)C12CC3CC(CC(O)(C3)C1)C2	Wee1 degr inh 9.8
CCOC(=O)[C@@H]1[C@H]2COc3cc(OC)ccc3[C@H]2N2C(=O)N(c3ccc(C)cc3)C(=O)[C@@]12C	none (no result: TNF death inh, HSV augment, Wee1 degr inh, zVAD death inh)
COc1cc2nc(C)sc2cc1SC	none
Cc1ccc(C(=O)/C=C/c2cn(CC(O)CN3CCOCC3)c3ccccc23)cc1 (stereo not drawn)	zVAD death inh 77
O=C(CCC(=O)c1cccs1)Nc1ccccc1F	V-ATPase pH 19
CC(=O)Oc1ccc(N(C(C)=O)S(=O)(=O)c2ccc(Cl)cc2)c2ccccc12	V-ATPase pH 18.3 (no result: TNF death inh, HSV augment, Wee1 degr inh, zVAD death inh)
CCCN1C=CC(=C/C=C(\C#N)C(=O)OCC)C=C1	HSV augment inconclusive, Wee1 degr inh 11.8, zVAD death inh 88.9 (no result: V-ATPase pH)
COc1ccccc1NS(=O)(=O)c1cccc(C(=O)NCc2ccncc2)c1	none (no result: TNF death inh, HSV augment, Wee1 degr inh, zVAD death inh)
Cc1nnc(Sc2cc(C(=O)NCc3ccco3)c3ccccc3n2)s1	zVAD death inh 97
O=C(NCc1ccco1)c1ccc(-c2cccc(Cl)c2)o1	none
CCOCCCNC(=O)c1c(N)n(-c2ccc3c(c2)OCO3)c2nc3ccccc3nc12	Wee1 degr inh 9.4
CCCCN(C)CCNS(=O)(=O)c1ccc2c(c1)n(C)c(=O)c(=O)n2C	V-ATPase pH 18
O=c1c2c(ncn2C2CCCC2)n(Cc2ccccc2)c(=O)n1CCOc1ccc(Br)cc1	none
O=c1[nH]c(N/N=C\c2ccc3c(c2)OCO3)nc2ccccc12	none
Cc1nnc(SCc2nc3ccccc3s2)n1N	none
CC(C)c1nnc(-c2ccc(Cl)cc2)c(N(C)C)n1	TNF death inh 75
COc1ccccc1CNC(=S)Nc1ccc(F)cc1	none (no result: TNF death inh, HSV augment, Wee1 degr inh, zVAD death inh)
CC1(C)Oc2ccc(C(=O)NN)cc2NC1=O	none (no result: HSV augment)
Cc1cc(C)c2nc(C)cc(Nc3ccc(C(=O)N(C)C)cc3)c2c1	none (no result: V-ATPase pH)
Brc1ccccc1-c1nnc2sc(-c3ccc4c(c3)OCCO4)nn12	none
O=C1OCc2ccc(NC(=O)c3c(F)cccc3Cl)cc21	none (no result: TNF death inh, HSV augment, Wee1 degr inh, zVAD death inh)
COc1ccc(CN(C)CCCn2cnc(C(=O)Nc3ccc(C)c(C)c3)n2)cc1OC	none (no result: TNF death inh, HSV augment, Wee1 degr inh, zVAD death inh)
